The record followed here is PubChem BioAssay.

A short description of assay [1]: small molecules captured by biotinylated probe aFSTL3 – biochemical, small-molecule microarray, fluorescence 635/667, stem cell growth factor project, primary screen (AID 1064).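 Also: measures binding of the biotinylated anti-FSTL3 antibody to printed compounds.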 The conditions noted are these: higher = more signal.
The nature of assay [2]: binders from COS7 lysate, DM2A8 probe, primary screen, torsin A project, cell lysate, small-molecule microarray, fluorescence 635/667 (AID 1065). The conditions noted are these: higher = more signal, COS7 lysate expressing mutant human TOR1A.
Assay [3] can be described thus: small molecules captured by biotinylated probe aFGF2 – biochemical, small-molecule microarray, fluorescence 635/667, stem cell growth factor project, primary screen (AID 1067).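 Also: measures binding of biotinylated aFGF2 protein to printed compounds on slides; z-score merges feature fluorescence and signal-to-noise across triplicate slides.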 The conditions noted are these: higher = more signal.
Assay [4] is described as follows: small molecules captured by biotinylated probe aFGF10 – biochemical, small-molecule microarray, fluorescence 635/667, stem cell growth factor project, primary screen (AID 1071).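 Also: score merges 667 nm spot intensity and signal to noise from triplicate slides.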 The conditions noted are these: higher = more signal.
The target of assay [5] is Neurogenic locus notch homolog protein 2 (Homo sapiens) (UniProt Q04721). Briefly: small molecules binding Notch2 protein – biochemical, small-molecule microarray, 635 nm fluorescence, stem cell growth factors, primary screen (AID 1073). The conditions noted are these: higher = more signal.
Neurogenic locus notch homolog protein 2 (Homo sapiens), sequence (Q04721 whole entry, looked up, canonical isoform): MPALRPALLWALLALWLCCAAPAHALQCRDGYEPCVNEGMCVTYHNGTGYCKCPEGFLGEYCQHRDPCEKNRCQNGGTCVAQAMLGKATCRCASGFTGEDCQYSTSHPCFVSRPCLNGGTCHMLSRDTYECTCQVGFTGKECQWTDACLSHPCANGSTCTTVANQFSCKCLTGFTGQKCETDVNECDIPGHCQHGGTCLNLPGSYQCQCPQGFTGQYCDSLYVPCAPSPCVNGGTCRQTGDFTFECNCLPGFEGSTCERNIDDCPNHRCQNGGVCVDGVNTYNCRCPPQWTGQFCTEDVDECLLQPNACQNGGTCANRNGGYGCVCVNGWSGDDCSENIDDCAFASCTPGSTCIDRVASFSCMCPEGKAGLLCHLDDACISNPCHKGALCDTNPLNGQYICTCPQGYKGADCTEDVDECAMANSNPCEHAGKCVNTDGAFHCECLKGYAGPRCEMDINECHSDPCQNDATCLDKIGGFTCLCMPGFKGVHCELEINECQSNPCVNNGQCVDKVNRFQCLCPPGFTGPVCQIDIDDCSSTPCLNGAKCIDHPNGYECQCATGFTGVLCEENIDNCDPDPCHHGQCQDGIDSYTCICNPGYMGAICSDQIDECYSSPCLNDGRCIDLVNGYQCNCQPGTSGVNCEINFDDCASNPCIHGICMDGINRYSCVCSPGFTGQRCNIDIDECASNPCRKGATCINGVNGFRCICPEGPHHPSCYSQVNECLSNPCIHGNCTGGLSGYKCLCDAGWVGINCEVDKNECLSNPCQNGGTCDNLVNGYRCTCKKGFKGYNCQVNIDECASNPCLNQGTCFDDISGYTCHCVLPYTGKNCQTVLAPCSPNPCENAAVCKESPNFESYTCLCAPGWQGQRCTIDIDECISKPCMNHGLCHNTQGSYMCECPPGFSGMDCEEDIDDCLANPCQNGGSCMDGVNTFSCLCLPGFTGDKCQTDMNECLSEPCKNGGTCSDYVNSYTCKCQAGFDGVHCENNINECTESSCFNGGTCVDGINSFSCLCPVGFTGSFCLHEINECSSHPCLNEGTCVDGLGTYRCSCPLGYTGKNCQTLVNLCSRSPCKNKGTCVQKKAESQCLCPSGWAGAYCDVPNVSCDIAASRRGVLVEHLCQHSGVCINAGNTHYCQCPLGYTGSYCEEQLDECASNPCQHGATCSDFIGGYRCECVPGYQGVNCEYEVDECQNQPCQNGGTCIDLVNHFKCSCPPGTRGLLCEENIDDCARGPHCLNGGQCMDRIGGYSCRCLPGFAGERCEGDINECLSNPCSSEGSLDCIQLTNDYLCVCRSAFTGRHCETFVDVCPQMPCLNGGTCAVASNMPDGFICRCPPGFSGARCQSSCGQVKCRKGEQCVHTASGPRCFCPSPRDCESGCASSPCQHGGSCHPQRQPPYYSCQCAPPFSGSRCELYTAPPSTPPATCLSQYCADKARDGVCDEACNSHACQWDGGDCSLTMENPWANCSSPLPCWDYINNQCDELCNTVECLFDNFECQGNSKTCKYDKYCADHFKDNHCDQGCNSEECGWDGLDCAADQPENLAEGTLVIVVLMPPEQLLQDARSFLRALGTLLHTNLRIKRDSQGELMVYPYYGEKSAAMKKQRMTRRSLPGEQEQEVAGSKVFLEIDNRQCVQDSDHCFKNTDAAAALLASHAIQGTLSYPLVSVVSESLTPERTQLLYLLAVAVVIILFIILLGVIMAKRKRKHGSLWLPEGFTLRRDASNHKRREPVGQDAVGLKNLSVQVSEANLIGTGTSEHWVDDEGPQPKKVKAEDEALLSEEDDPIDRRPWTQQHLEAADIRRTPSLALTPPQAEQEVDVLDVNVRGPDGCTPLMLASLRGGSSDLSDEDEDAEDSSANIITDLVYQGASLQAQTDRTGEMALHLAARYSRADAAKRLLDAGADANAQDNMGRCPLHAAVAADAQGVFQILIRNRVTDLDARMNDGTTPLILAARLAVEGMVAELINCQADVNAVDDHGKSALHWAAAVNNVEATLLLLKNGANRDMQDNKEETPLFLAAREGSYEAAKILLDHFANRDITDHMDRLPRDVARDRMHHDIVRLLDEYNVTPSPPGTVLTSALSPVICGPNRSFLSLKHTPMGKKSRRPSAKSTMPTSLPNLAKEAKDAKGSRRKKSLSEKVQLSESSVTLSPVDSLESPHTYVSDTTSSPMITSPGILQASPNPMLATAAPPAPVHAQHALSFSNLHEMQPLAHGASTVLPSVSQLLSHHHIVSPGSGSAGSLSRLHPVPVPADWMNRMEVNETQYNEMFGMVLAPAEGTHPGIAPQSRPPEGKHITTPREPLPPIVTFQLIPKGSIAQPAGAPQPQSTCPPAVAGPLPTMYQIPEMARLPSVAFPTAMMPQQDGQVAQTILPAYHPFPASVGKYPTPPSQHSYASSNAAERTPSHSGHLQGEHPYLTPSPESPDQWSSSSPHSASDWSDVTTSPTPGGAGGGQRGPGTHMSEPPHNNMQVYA
In assay [6] the target is Pro-neuregulin-1, membrane-bound isoform (Homo sapiens) (UniProt Q02297). Briefly: small molecules binding neuregulin-1 protein – biochemical, small-molecule microarray, fluorescence 635/667, psychiatric disease protein project, primary screen (AID 1075).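 Also: score combines 667 nm spot fluorescence with signal to noise.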 The conditions noted are these: NRG1 binding, 635 nm fluorescence, higher = more signal.
The test system of assay [7] is Neuregulin-1 EGF-like domain. Briefly: small molecules binding NRG1 EGF domain – biochemical, small-molecule microarray, 635 nm fluorescence, primary screen (AID 1081).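 Also: binding of the protein to compounds printed on small-molecule microarray slides.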 The conditions noted are these: higher = more signal.
The nature of assay [8]: FRG1 expression reporter modulators in myotubes – cell-based, C2C12 myotubes, firefly/Renilla luciferase, luminescence, FRG1 inhibition for FSHD, primary screen (AID 1084). The conditions noted are these: FRG1 promoter luciferase, higher = more signal, called active from +8 up or from −8 down.
The nature of assay [9]: small molecules captured by biotinylated probe aFST – biochemical, small-molecule microarray, fluorescence 635/667, stem cell growth factor project, primary screen (AID 1086).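 Also: score merges 667 nm fluorescence with signal-to-noise of each printed compound spot.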 The conditions noted are these: higher = more signal.
The nature of assay [10]: binders of probe aHhip on microarray, primary screen, stem cell growth factor project, biochemical, small-molecule microarray, fluorescence 635/667 (AID 1087).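 Also: score merges spot fluorescence at 667nm with spot signal to noise ratio.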 The conditions noted are these: higher = more signal.
Assay [11] deals with PRMT1 (protein arginine N-methyltransferase 1). Nature of the assay: small molecules binding arginine methyltransferase PRMT1 – biochemical, small-molecule microarray, 635 nm fluorescence, primary screen (AID 1088).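 Also: binding of Prmt1 protein to compounds spotted on small-molecule microarray slides.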 The conditions noted are these: higher = more signal.
Assay [12] in a line: growth effects on S. cerevisiae YJM789 – YJM789 clinical isolate, OD600, 24 h, basal, primary screen (AID 1089).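 Also: growth of clinical yeast isolate S. cerevisiae YJM 789 seeded 1000 cells per well; test concentration not given here.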 The conditions noted are these: higher = more signal, called active from +8 up or from −8 down.
A short description of assay [13]: S. pombe growth modifiers, basal conditions – strain 972, OD600, 24 h, no modulator, primary screen (AID 1090).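 Also: basal condition with compound alone and no growth modifier present; test concentration not given here.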 The conditions noted are these: S. pombe 972 growth, higher = more signal, called active from +8 up or from −8 down.
Assay [14] is described as follows: budding yeast growth modifiers under rapamycin – strain BY4716, OD600, 96 h, primary screen (AID 1091). Also: test concentration not given here. The conditions noted are these: S. cerevisiae BY4716 + rapamycin, higher = more signal, called active from +8 up or from −8 down.
Assay [15] deals with Torsin-1A-interacting protein 2 (Homo sapiens) (UniProt Q8NFQ8). Briefly: small molecules binding lysate-expressed LULL1 – cell lysate, human LULL1 lysate, 635/667 nm fluorescence, primary screen (AID 1092).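 Also: probe is lysate of COS7 cells overexpressing human LULL1; score merges per-feature 667 nm fluorescence with signal-to-noise.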 The conditions noted are these: small-molecule microarray, hLULL1 lysate binding, 635 nm fluorescence; higher = more signal.
Assay [16] is described as follows: optical density change of DRC41 E. coli – strain DRC41, OD650, 24 h, E. coli filamentation project, primary screen (AID 1093).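 Also: MC1000 strain lacking acrAB efflux and sulA so SOS filamentation is blocked; test concentration not given here.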 The conditions noted are these: E. coli DRC41 growth, higher = more signal, called active from +8 up or from −8 down.
A short description of assay [17]: probe aLefty2 binding to arrayed compounds – biochemical, biotinylated probe, 635/667 nm fluorescence, primary screen (AID 1094).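 Also: score merges spot fluorescence near 667 nm with spot signal-to-noise ratio.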 The conditions noted are these: small-molecule microarray, higher = more signal.
Assay [18] has as its system Noggin (protein binding on small-molecule microarray). Nature of the assay: small molecules binding Noggin protein – biochemical, 635/667 nm fluorescence, primary screen (AID 1095).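 Also: score merges 667 nm feature fluorescence with signal to noise over triplicate slides.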 The conditions noted are these: 635 nm fluorescence, higher = more signal.
Assay [19] concerns the target Neurogenic locus notch homolog protein 3 (Homo sapiens) (UniProt Q9UM47). Briefly: small molecules binding NOTCH3 protein – biochemical, 635/667 nm fluorescence, primary screen (AID 1096). The conditions noted are these: small-molecule microarray, 635 nm fluorescence, higher = more signal.
Assay [20] can be described thus: probe aEGFR binding to arrayed compounds – biochemical, biotinylated probe, 635/667 nm fluorescence, primary screen (AID 1097).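 Also: probe is a biotinylated anti-EGFR antibody binding compounds printed on slides; score combines fluorescence near 667 nm and signal to noise of each spot.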 The conditions noted are these: small-molecule microarray, higher = more signal.

Activity calls are given as the source filed them.

Neurogenic locus notch homolog protein 3 (Homo sapiens), sequence (Q9UM47 whole entry, looked up): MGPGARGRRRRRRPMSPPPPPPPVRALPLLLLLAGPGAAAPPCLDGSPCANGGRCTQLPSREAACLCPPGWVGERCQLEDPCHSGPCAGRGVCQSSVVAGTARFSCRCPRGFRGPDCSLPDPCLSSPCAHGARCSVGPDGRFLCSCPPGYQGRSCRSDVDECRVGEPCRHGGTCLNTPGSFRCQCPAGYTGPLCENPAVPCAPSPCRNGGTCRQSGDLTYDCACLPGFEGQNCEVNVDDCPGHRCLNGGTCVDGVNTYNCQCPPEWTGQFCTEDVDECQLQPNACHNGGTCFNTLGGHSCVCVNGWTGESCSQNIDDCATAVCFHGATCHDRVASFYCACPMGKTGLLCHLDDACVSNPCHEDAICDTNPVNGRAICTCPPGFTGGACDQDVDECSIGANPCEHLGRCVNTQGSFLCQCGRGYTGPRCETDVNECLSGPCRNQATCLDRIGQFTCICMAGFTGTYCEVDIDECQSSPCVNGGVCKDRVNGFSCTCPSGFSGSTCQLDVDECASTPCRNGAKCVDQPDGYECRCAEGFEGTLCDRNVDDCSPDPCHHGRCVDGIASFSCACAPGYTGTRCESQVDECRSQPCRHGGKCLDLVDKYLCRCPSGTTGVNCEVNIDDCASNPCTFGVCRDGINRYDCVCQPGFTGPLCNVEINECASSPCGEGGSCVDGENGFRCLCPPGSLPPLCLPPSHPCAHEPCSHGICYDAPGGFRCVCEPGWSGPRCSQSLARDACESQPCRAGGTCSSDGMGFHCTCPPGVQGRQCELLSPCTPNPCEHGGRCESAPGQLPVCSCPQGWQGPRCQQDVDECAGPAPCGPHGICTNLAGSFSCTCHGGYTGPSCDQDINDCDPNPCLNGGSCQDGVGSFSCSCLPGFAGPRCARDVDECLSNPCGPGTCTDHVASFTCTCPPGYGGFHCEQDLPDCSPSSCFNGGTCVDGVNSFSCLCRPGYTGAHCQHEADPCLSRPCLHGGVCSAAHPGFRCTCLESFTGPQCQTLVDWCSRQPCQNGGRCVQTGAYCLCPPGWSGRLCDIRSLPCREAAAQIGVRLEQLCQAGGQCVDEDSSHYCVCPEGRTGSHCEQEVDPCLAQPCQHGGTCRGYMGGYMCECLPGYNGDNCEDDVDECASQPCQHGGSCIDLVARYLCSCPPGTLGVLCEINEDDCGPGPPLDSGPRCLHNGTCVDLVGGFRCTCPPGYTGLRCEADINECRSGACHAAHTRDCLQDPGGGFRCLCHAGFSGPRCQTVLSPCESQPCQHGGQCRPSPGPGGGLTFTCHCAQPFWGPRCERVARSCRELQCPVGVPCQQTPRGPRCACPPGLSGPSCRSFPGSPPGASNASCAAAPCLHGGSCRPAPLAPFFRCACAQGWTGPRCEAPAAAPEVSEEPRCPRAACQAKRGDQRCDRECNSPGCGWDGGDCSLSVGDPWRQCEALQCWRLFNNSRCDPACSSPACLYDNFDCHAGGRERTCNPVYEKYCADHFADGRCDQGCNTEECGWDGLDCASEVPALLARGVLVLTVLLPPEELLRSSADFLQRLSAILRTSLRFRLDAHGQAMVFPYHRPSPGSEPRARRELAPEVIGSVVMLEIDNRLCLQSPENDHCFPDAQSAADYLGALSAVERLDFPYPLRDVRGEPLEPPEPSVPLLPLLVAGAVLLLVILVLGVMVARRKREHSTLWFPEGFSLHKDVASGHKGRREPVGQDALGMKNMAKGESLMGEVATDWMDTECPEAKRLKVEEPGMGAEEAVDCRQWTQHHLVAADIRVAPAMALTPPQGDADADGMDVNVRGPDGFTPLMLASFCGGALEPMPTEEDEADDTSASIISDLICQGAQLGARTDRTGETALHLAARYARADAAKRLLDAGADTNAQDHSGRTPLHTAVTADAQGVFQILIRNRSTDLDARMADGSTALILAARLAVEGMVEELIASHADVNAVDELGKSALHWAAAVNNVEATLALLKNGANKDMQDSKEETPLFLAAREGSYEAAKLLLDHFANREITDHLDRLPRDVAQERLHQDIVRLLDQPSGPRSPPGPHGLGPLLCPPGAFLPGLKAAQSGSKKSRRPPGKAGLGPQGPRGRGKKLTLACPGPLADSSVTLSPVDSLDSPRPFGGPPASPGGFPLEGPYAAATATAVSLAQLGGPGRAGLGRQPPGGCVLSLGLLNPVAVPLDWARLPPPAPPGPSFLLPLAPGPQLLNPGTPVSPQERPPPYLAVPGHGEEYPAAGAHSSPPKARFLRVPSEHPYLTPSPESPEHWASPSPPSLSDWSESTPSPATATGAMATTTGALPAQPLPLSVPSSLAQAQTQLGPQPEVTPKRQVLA

With `[N-]=[N+]=NCc1ccccc1[C@@H]1OC(c2ccc(OCCCO)cc2)=N[C@]1(Cc1ccccc1N=[N+]=[N-])C(=O)O`, the composite z-score in [1] worked out at 0.535; in assay [2] it was 0.326; in [3], 0.294; in assay [4], 1.14; in assay [5], 1.55; in [6], 1.89. In addition, the composite z-score in assay [7] amounted to 1.3; in [9], 1.28; in assay [10], 0.455; in assay [11], 1.48; in assay [15], 3.13; in assay [17] it was 0.515. For the same compound, the composite z-score in [18] is -0.0626; in assay [19] it was 1.11; in assay [20] it was 0.439. For the same compound, the z-score in assay [8] is 1.22 (inactive); in assay [12], -0.282 (inactive); in assay [13], -1.64 (inactive); in assay [14] it was -0.794 (inactive); in assay [16], -0.0956 (inactive).

As to `CC(C)=C1C(=O)C(c2ccccc2)=C2CN3C(=O)N(CCc4ccccc4)C(=O)[C@]3(C)[C@H]21`, the composite z-score in assay [1] is 0.532; in assay [2], -0.0272; in [3], 0.15; in [4], 0.265; in assay [5], 1.26; in assay [6], 1.81. The composite z-score in [7] is 1.07; in [9], 0.64; in assay [10] it was -0.0346; in assay [11], -0.638; in assay [15] it was 1.19; in [17], 0.211. The composite z-score was -0.335 in assay [18], 0.451 in assay [19] and -0.0251 in assay [20]. Also, the z-score in [8] is 0.863 (inactive); in assay [12], -0.37 (inactive); in [13], -0.262 (inactive); in assay [14], 1.48 (inactive); in assay [16] it was -1.27 (inactive).

Take `CC(C)C[C@@H]1NC(=O)[C@@H]2C[C@H](C(=O)NCCCCCCNC(=O)CS)[C@H](c3cccc(OCCO)c3)N2C1=O`: the composite z-score in assay [1] is -0.514; in assay [2], 1.05; in [3], 0.0379; in assay [4], 0.968; in assay [5], 1.34; in assay [6], 1.21. In addition, the composite z-score in assay [7] was 1.39; in assay [9], 0.756; in [10] it was -0.069; in assay [11], 1.54; in assay [15], 2.84; in assay [17], -0.0124. Besides, the composite z-score in assay [18] was 1.66; in [19], 1.02; in [20], 0.0618. Further, the z-score in [8] was 0.509 (inactive); in [12], 0.509 (inactive); in [13], 0.679 (inactive); in [14], 1.52 (inactive); in [16], -0.616 (inactive).

Regarding `C=C(CCCC)C(=O)CC[C@@H](OC(=O)c1ccccc1-c1ccccc1C(=O)O)c1ccccc1OCCO`, the composite z-score was -0.173 in [1]; 0.222 in assay [2]; -0.0566 in [3]; 0.803 in [4]; -0.0697 in assay [5]; -0.0918 in [6]. Also, the composite z-score in assay [7] is 0.0551; in assay [9] it was -0.501; in assay [10], 0.0373; in [11], 1.23; in assay [15] it was -0.583; in [17] it was -0.146. Moreover, the values for the composite z-score in assay [18], in assay [19] and in assay [20] were 1.2, 0.48 and -0.178, respectively. Moreover, the z-score in [8] is -0.39 (inactive); in [12] it was -0.576 (inactive); in assay [13], -1.19 (inactive); in assay [14], -1.61 (inactive); in assay [16], 0.306 (inactive).

Regarding `CO[C@H]1O[C@H](CO)[C@@H](OC(=O)Nc2ccccc2)[C@H](OC(=O)Nc2ccccc2)[C@H]1OC(=O)Nc1ccccc1`, the composite z-score in [1] is -0.114; in [2] it was 0.0396; in [3] it was 0.118; in assay [4], 1.17; in assay [5] it was 0.971; in assay [6] it was 0.888. The composite z-score in [7] is 1.34; in [9] it was 0.0643; in assay [10] it was -0.0296; in assay [11], 1.43; in [15], 3.49; in assay [17] it was -0.134. Besides, the composite z-score in [18] is 0.772; in [19], 0.814; in [20], -0.0978. The z-score in assay [8] was 0.921 (inactive); in [12] it was 1.55 (inactive); in assay [13], 0.759 (inactive); in assay [14], 0.997 (inactive); in [16], 0.758 (inactive).
